In the library only some 6.1% were active in any assay of this set; here they are far more common.
ATXN2 expr inh – Primary qHTS for Inhibitors of ATXN expression | HEK-293 ATXN2-luciferase reporter, luminescence, 24 h | Potency, µM (doses to about 57 µM), most hits filed as inhibitors | 0.72% of 360,000 active | AID 1745845, 2022; note: nearly all actives have a fitted effect of over 55% in size
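qHTS (up to 57 uM final) was run with 24 h compound exposure of reporter cells at 37 °C. Each well was multiplexed: SteadyGlo luminescence measured ATXN2-luciferase expression after a fluorogenic Gly-Phe-AFC viability readout (25 uM final).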
HepG2 tox – qHTS for Inhibitors of TGF-b: Cytotox Counterscreen; HepG2 CAGA-GFP viability, ATP luminescence, 18 h; Potency, µM (series often up to 46.1 µM), actives largely listed as cytotoxic; 0.76% of 410,000 active; AID 588856, 2011
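CellTiter-Glo luminescence gave cytotoxicity after 18 hours at 37 degrees C. The cells were HepG2 CAGA-GFP in 1% FBS DMEM, stimulated with 500 pg/mL TGF-beta after compound addition. %Activity was normalised to no-cell wells (complete cell-killing) and DMSO (no toxicity), and curves were fitted and classified.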
Gal4-VP16 FLuc – VP16 counterscreen qHTS for inhibitors of ROR gamma transcriptional activity. Drosophila S2 Gal4-VP16 UAS-luciferase, luminescence, 20 h. Potency, µM (doses to about 53.6 µM), actives largely listed as inhibitors. 3.5% of 310,000 active. AID 2546, 2010;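 note: Gal4-VP16 expression switched on by copper sulfate through the metallothionein promoter; nearly all actives have a fitted effect of over 50% in size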
TGFb inhibitor – qHTS for Inhibitors of TGF-b | HepG2 CAGA-GFP TGF-b/SMAD3 reporter, GFP fluorescence, 18 h; TGF-beta stimulated, 500 pg/mL final | Potency, µM (titrated, usually from 46.1 µM), most hits filed as inhibitors | 1.2% of 410,000 active; note: nearly all actives have a fitted effect of over 65% in size
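Using HEPG2 CAGA-GFP reporter cells at 1000 cells/well, we pinned test compounds, stimulated with recombinant TGF-beta (500 pg/mL final) and measured total well GFP after 18 h.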
S2 tox – Viability Counterscreen for Primary qHTS for Inhibitors of ATXN expression. S2 cells (HEK-293 line with an ATXN2-luciferase reporter) viability, CellTiter-Fluor protease fluorescence, 24 h. Potency, µM (series often up to 56.7 µM), most hits filed as cytotoxic. 0.49% of 400,000 active. AID 651635, 2014; note: nearly all actives have a fitted effect of over 40% in size
RORg inh – qHTS for inhibitors of ROR gamma transcriptional activity; 5.4% of 310,000 active; Potency, µM (doses to about 53.6 µM), actives largely listed as inhibitors; Drosophila S2 Gal4-RORgamma UAS-luciferase reporter, 20 h; Nuclear receptor ROR-gamma (Mus musculus), P51450; note: nearly all actives have a fitted effect of over 60% in size
Target sequence (P51450 whole entry, looked up, the tested form may be a part): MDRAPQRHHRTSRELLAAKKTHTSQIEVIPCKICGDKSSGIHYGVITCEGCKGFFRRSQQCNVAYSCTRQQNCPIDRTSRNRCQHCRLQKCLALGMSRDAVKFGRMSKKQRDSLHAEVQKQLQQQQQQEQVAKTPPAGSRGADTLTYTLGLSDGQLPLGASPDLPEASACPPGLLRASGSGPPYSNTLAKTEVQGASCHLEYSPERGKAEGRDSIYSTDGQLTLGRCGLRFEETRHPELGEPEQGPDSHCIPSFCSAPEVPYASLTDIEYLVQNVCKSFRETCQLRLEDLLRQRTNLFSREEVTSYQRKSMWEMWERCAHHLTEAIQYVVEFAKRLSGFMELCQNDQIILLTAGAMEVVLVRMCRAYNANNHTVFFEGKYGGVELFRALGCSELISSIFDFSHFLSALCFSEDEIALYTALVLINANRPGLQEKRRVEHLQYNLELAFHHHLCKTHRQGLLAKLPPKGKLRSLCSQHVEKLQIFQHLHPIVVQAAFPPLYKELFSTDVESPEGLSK
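A Gal4/UAS one-hybrid system in insect cells: metallothionein-promoter Gal4–ROR gamma fusion plus Photinus luciferase reporter. Copper sulfate 700 uM final, 20 hr ambient incubation, luminescent detection after 10 min with reagent.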
Hits are given with their value; ! = not confirmed by another sample; [ ] = dose if it differs, or a comment. Calls come from the whole dose curve; as a rule, active = well fitted curve in the direction sought with a large enough effect; inconclusive = small, poorly fitted or top-dose-only effect, or another doubt; inactive = no such curve, though single readings can be large; an effect the other way counts as inactive or inconclusive.

What do the screens show for `Cc1cc(C)n(-c2ccc3cccc(NS(C)(=O)=O)c3n2)n1`?
ATXN2 expr inh: inconclusive; HepG2 tox: inactive; Gal4-VP16 FLuc: inconclusive; TGFb inhibitor: inactive; S2 tox: inactive; RORg inh: 4.47µM

How did c1cnc2[nH]ccc2c1 do in these assays?
HepG2 tox: inactive; TGFb inhibitor: inactive

Results for Cc1cc(Nc2ncc(Cl)cc2Cl)n[nH]1 ?
ATXN2 expr inh: inactive; HepG2 tox: inactive; Gal4-VP16 FLuc: inactive; TGFb inhibitor: inactive; S2 tox: inactive; RORg inh: 11µM

Results for O=C(C1CCCN(c2ncnc3c2nc2n3CCCCC2)C1)N1CCN(c2cccc(Cl)c2)CC1 (stereo not given) ?
HepG2 tox: inactive; Gal4-VP16 FLuc: inactive; TGFb inhibitor: 11.2µM; S2 tox: 14.1µM; RORg inh: inconclusive

How did COc1cccc2cc(C(C)N(CCCN3CCOCC3)C(=S)Nc3cc(C)ccc3C)oc12 (stereo not given) do in these assays?
ATXN2 expr inh: inactive; HepG2 tox: inactive; Gal4-VP16 FLuc: inactive[10 µM]; TGFb inhibitor: inactive; S2 tox: inactive; RORg inh: 11µM

How did CC(C)Oc1ccc(CCc2n[nH]c(=S)n2-c2ccccc2)cc1 do in these assays?
ATXN2 expr inh: inactive[11.3 µM]; HepG2 tox: inactive; Gal4-VP16 FLuc: inactive; TGFb inhibitor: inactive; S2 tox: inactive; RORg inh: 7.1µM

How did COc1ccc(N2Cc3cccc(C(=O)Nc4ccc(F)cc4)c3C2=O)cc1 do in these assays?
HepG2 tox: inactive; TGFb inhibitor: inactive

What do the screens show for `CCn1c(-c2ccccc2F)nc2cc(C(=O)N3CCNC(=O)C3CC(=O)OC)cc(NC(C)=O)c21` (stereo not given)?
S2 tox: inactive

What do the screens show for `Cc1ccccc1C(=O)NCC(c1cccnc1)N1CCc2ccccc21` (stereo not given)?
HepG2 tox: inactive; TGFb inhibitor: inconclusive

Results for O=C(O)c1cccc(Nc2ccc3nonc3c2[N+](=O)[O-])c1 ?
ATXN2 expr inh: inactive; HepG2 tox: inactive; TGFb inhibitor: inactive; S2 tox: inconclusive

What do the screens show for `Cc1ccc(C)c(N2CCN(C(=O)c3cc(C)nc4c3c(C)nn4-c3ccccc3)CC2)c1`?
ATXN2 expr inh: inactive; HepG2 tox: inactive; TGFb inhibitor: inconclusive; S2 tox: inactive

What do the screens show for `O=C(O)c1cccc(-c2nc3ccccc3[nH]2)c1`?
ATXN2 expr inh: 14µM; HepG2 tox: inactive; Gal4-VP16 FLuc: inconclusive; TGFb inhibitor: inactive; S2 tox: inactive; RORg inh: inactive

Results for CC(=O)Nc1ccc(S(=O)(=O)N2CCC(c3nnc(-c4ccc(C)cc4)o3)CC2)cc1 ?
ATXN2 expr inh: 20µM!; HepG2 tox: inactive; Gal4-VP16 FLuc: inconclusive; TGFb inhibitor: inconclusive; S2 tox: 17.8µM; RORg inh: 14.1µM

How did CCOC(=O)NC(=S)Nc1cccc(NC(=S)NC(=O)OCC)c1 do in these assays?
ATXN2 expr inh: inactive; HepG2 tox: inactive; Gal4-VP16 FLuc: inconclusive; TGFb inhibitor: inactive; S2 tox: inactive; RORg inh: 7.1µM

What do the screens show for `COc1cccc(C(=O)Nc2cc(-c3ccccc3)no2)c1`?
ATXN2 expr inh: inactive; HepG2 tox: inactive; TGFb inhibitor: inactive; S2 tox: inactive

How did CN(CC(=O)NC1CC1)S(=O)(=O)c1ccc(F)cc1 do in these assays?
ATXN2 expr inh: inactive; HepG2 tox: inactive; Gal4-VP16 FLuc: inactive; TGFb inhibitor: inactive; S2 tox: inactive; RORg inh: inactive

Results for Cc1ccc(NC(=S)NCc2cccn2C)cc1 ?
ATXN2 expr inh: inactive; HepG2 tox: inactive; Gal4-VP16 FLuc: inconclusive; TGFb inhibitor: inactive; S2 tox: inactive; RORg inh: 4µM

Results for O=C(CSc1nc2ccccc2s1)NNC(=O)Nc1ccc(Cl)c(Cl)c1 ?
ATXN2 expr inh: inactive; HepG2 tox: inactive; Gal4-VP16 FLuc: inactive[0.365 µM]; TGFb inhibitor: inactive; S2 tox: inactive; RORg inh: inconclusive

What do the screens show for `CCOC(=O)c1cnc2c(C)c(Cl)ccc2c1NCCc1ccccc1`?
ATXN2 expr inh: inactive; HepG2 tox: inactive; TGFb inhibitor: inactive; S2 tox: inactive

How did COc1cc(C(=O)OCCCN2CCOCC2)ccc1O do in these assays?
ATXN2 expr inh: inactive[11.3 µM]; HepG2 tox: inactive; Gal4-VP16 FLuc: inactive; TGFb inhibitor: inactive; S2 tox: inactive; RORg inh: inactive

What do the screens show for `CCCCNC(=S)N/N=C/C1=CCC2CC1C2(C)C` (stereo not given)?
ATXN2 expr inh: inactive; HepG2 tox: inactive; Gal4-VP16 FLuc: 0.891µM; TGFb inhibitor: 11.2µM; S2 tox: inactive; RORg inh: 1.12µM

How did COC(=O)Cc1ccc(NC(=S)Nc2ccccn2)cc1 do in these assays?
ATXN2 expr inh: inactive; HepG2 tox: inactive; Gal4-VP16 FLuc: inconclusive; TGFb inhibitor: inactive; S2 tox: inactive; RORg inh: 5µM

How did CC(C)Cn1c(SCC(=O)Nc2cccc(S(N)(=O)=O)c2)nc2ccccc2c1=O do in these assays?
ATXN2 expr inh: inactive; HepG2 tox: inactive; Gal4-VP16 FLuc: inactive; TGFb inhibitor: inactive; S2 tox: inactive; RORg inh: 10µM

What do the screens show for `NS(=O)(=O)c1ccc(CCNCc2cc(Br)ccc2OCc2ccccc2F)cc1`?
ATXN2 expr inh: inactive[11.3 µM]; HepG2 tox: inactive; Gal4-VP16 FLuc: 12.6µM; TGFb inhibitor: inconclusive; S2 tox: inactive; RORg inh: inactive

What do the screens show for `COc1ccc(S(=O)(=O)Nc2ncccn2)cc1`?
ATXN2 expr inh: inactive; HepG2 tox: inactive; TGFb inhibitor: inactive; S2 tox: inactive

What do the screens show for `Cc1ccc(-c2cc3cccc[n+]3cc2-c2ccc(C)cc2)cc1`?
ATXN2 expr inh: inactive; HepG2 tox: inactive; Gal4-VP16 FLuc: 13µM; TGFb inhibitor: inconclusive; S2 tox: inconclusive; RORg inh: inconclusive

What do the screens show for `O=C(c1ccc(Cn2c(=S)[nH]c3ccccc3c2=O)cc1)N1CCN(c2ccccn2)CC1`?
ATXN2 expr inh: 15.8µM; HepG2 tox: inactive; Gal4-VP16 FLuc: inconclusive; TGFb inhibitor: inconclusive; S2 tox: inactive; RORg inh: 11.2µM

How did CO[C@@]1(NC(=O)CSC[C@@H](N)C(=O)O)C(=O)N2C(C(=O)O)=C(CSc3nnnn3C)CS[C@@H]21 do in these assays?
ATXN2 expr inh: inactive; S2 tox: inactive

Results for O=C(Nc1cnn(C23CC4CC(CC(C4)C2)C3)c1)c1cnn2c(C(F)(F)F)cc(-c3ccco3)nc12 ?
ATXN2 expr inh: 22µM; HepG2 tox: inactive; Gal4-VP16 FLuc: inactive; TGFb inhibitor: inactive; S2 tox: inconclusive; RORg inh: inconclusive

How did CCN(CC)C(=O)C1=C(C)Nc2nc3ccccc3n2C1c1cccc(Cl)c1 (stereo not given) do in these assays?
ATXN2 expr inh: inactive; HepG2 tox: inactive; TGFb inhibitor: inactive; S2 tox: inactive

How did Cc1ccn2c(-c3n[nH]c(=S)n3Cc3ccccc3)c(C)nc2c1 do in these assays?
ATXN2 expr inh: inactive; HepG2 tox: inactive; Gal4-VP16 FLuc: inactive; TGFb inhibitor: inactive; S2 tox: inactive; RORg inh: inactive

Results for CC(=O)Nc1nc(C)c(-c2csc(Nc3cccc(C(C)=O)c3)n2)s1 ?
HepG2 tox: inactive; Gal4-VP16 FLuc: inactive; TGFb inhibitor: inconclusive; S2 tox: inconclusive; RORg inh: inactive

Screening results from PubChem.
